# Assay results: PubChem BioAssay (NCATS)
# “And” between values parts separate entries of the source, which are not always exact repeats. Equal entries are not always repeated. Results filed as inconclusive are left out. Where a call stands in place of a potency, no number is given. The source made the active and inactive calls. Calls come from the whole dose curve; as a rule, active = well fitted curve in the direction sought with a large enough effect; inconclusive = small, poorly fitted or top-dose-only effect, or another doubt; inactive = no such curve, though single readings can be large; an effect the other way counts as inactive or inconclusive.
# Legend:
# [1] = qHTS of pediatric cancer cell lines to identify multiple opportunities for drug repurposing: Primary screen for U-2 OS cells (AID 1347096); note: nearly all actives have a fitted effect of over 50% in size; note: potency is the fitted concentration of half-maximal effect
# Outline: (§1)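 Cells (500-1,000/well) rested 5 h, then received compounds for 48 h; metabolically active cells were measured by CellTiter-Glo luminescence. Final concentrations spanned up to 46 µM (MIPE, 11-point) or 0.59 nM-46 µM (NPC, 8-point) in primary screens, 11-point in follow-ups.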
# [2] = qHTS of pediatric cancer cell lines to identify multiple opportunities for drug repurposing: Primary screen for Saos-2 cells (AID 1347097); note: nearly all actives have a fitted effect of over 40% in size; note: potency is the fitted concentration of half-maximal effect
# Outline: (§2)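 Primary screen of approved and investigational compounds on cells in growth media at 37 degrees C, 5% CO2. MIPE set at 11-point and NPC set at 8-point dilutions; viability scored by ATP-based luminescence at 48 hours.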
# [3] = qHTS of pediatric cancer cell lines to identify multiple opportunities for drug repurposing: Primary screen for SK-N-SH cells (AID 1347098); note: nearly all actives have a fitted effect of over 65% in size; note: potency is the fitted concentration of half-maximal effect
# Outline: as §1
# [4] = qHTS of pediatric cancer cell lines to identify multiple opportunities for drug repurposing: Primary screen for LAN-5 cells (AID 1347100); note: potency is the fitted concentration of half-maximal effect
# Outline: as §1
# [5] = qHTS of pediatric cancer cell lines to identify multiple opportunities for drug repurposing: Primary screen for BT-12 cells (AID 1347101); note: nearly all actives have a fitted effect of over 25% in size; note: potency is the fitted concentration of half-maximal effect
# Outline: as §1
# [6] = qHTS of pediatric cancer cell lines to identify multiple opportunities for drug repurposing: Primary screen for OHS-50 cells (AID 1347103); note: nearly all actives have a fitted effect of over 40% in size; note: potency is the fitted concentration of half-maximal effect
# Outline: as §1
# [7] = qHTS of pediatric cancer cell lines to identify multiple opportunities for drug repurposing: Primary screen for RD cells (AID 1347104); note: nearly all actives have a fitted effect of over 55% in size; note: potency is the fitted concentration of half-maximal effect
# Outline: as §2
# [8] = qHTS of pediatric cancer cell lines to identify multiple opportunities for drug repurposing: Primary screen for MG 63 (6-TG R) cells (AID 1347105); note: nearly all actives have a fitted effect of over 50% in size; note: potency is the fitted concentration of half-maximal effect
# Outline: as §2
# [9] = qHTS of pediatric cancer cell lines to identify multiple opportunities for drug repurposing: Primary screen for Rh18 cells (AID 1347102); note: nearly all actives have a fitted effect of over 65% in size; note: potency is the fitted concentration of half-maximal effect
# Outline: as §1
# [10] = qHTS of pediatric cancer cell lines to identify multiple opportunities for drug repurposing: Primary screen for NB1643 cells (AID 1347099); note: nearly all actives have a fitted effect of over 50% in size
# Outline: as §2
Structure (SMILES),Potency [1],Potency [2],Potency [3],Potency [4],Potency [5],Potency [6],Potency [7],Potency [8],Potency [9],Potency [10]
C1COC(NC(C2CC2)C2CC2)=N1,inactive,inactive,inactive,inactive,inactive,inactive,inactive,inactive,–,–
O=c1n(CCCN2CCN(c3cccc(Cl)c3)CC2)nc2ccccn12,inactive,inactive,inactive,inactive,inactive,inactive,inactive,inactive,inactive,–
O=C(C=Cc1ccc(/C=C/C(=O)Nc2ccc(C3=NCCN3)cc2)cc1)Nc1ccc(C2=NCCN2)cc1,inactive,inactive,inactive,inactive,inactive,inactive,inactive,inactive,–,–
Cc1ccc(-n2nc(C(C)(C)C)cc2NC(=O)Nc2ccc(OCCN3CCOCC3)c3ccccc23)cc1,inactive,inactive,0.541 µM (active),inactive,–,–,26.4 µM (active),–,–,–
NC(=O)c1ccc(-c2nc(-c3ccc4c(c3)OCCO4)c(-c3ccccn3)[nH]2)cc1,inactive,inactive,–,inactive,inactive,–,inactive,inactive,inactive,inactive
CC(=O)NC(C)c1ccc(Oc2ccc(OC(C)C)cc2)cc1 (configuration not stated),inactive,18.7 µM (active),inactive,–,19.3 µM (active),21.7 µM (active),–,–,–,–
Cc1c(CCOc2ccc(C(=O)O)cc2)c2cc(Cl)ccc2n1C(c1ccccc1)c1ccccc1,inactive,inactive,24.1 µM (active),–,–,–,–,inactive,inactive,–
NCCCC(N)(C(=O)O)C(F)F (configuration not stated),inactive,inactive,inactive,inactive,inactive,inactive,inactive,inactive,inactive,–
COc1ccc([C@@H]2CC(=O)c3c(O)cc(O[C@@H]4O[C@H](CO[C@@H]5O[C@@H](C)[C@H](O)[C@@H](O)[C@@H]5O)[C@@H](O)[C@H](O)[C@@H]4O)cc3O2)cc1O,inactive,inactive,inactive,inactive,inactive,inactive,inactive,inactive,inactive,–
O=NN(CCCl)C(=O)NCCCl,inactive,inactive,inactive,inactive,inactive,inactive,inactive,inactive,inactive,–
CNC(=O)c1ccc(N2C(=S)N(c3ccc(C#N)c(C(F)(F)F)c3)C(=O)C2(C)C)cc1F,inactive,inactive,–,inactive,–,–,inactive,inactive,inactive,inactive
Cc1cn[nH]c1,inactive,inactive,inactive,inactive,–,0.611 µM (active),–,inactive,inactive,–
CCC(C)(C)C(=O)O[C@H]1C[C@@H](C)C=C2C=C[C@H](C)[C@H](CC[C@@H]3C[C@@H](O)CC(=O)O3)[C@H]21,18.7 µM (active),2.37 µM (active) and 2.96 µM (active),7.7 µM (active) and 21.5 µM (active),inactive,1.38 µM (active) and 1.93 µM (active),6.17 µM (active) and 10.9 µM (active),inactive,2.66 µM (active) and 4.69 µM (active),8.41 µM (active) and 14.8 µM (active),–
CC(C)(N)C(=O)N[C@H](COCc1ccccc1)C(=O)N1CCC2(CC1)CN(S(C)(=O)=O)c1ccccc12,inactive,inactive,30.4 µM (active),inactive,–,27.3 µM (active),26.4 µM (active),–,–,–
CC(C)(C)NCC(O)c1ccc(O)c(CO)c1 (configuration not stated),inactive,inactive,inactive,inactive,inactive,inactive,inactive,inactive,–,–
CCCc1nn(C)c2c(=O)[nH]c(-c3cc(S(=O)(=O)N4CCN(C)CC4)ccc3OCC)nc12,inactive,inactive,inactive,inactive,–,–,–,inactive,inactive,–
CC(C)NCC(O)COc1ccc(COCCOC(C)C)cc1 (configuration not stated),inactive,inactive,inactive,inactive,inactive,inactive,inactive,inactive,inactive,–
CCCCCCCc1ccc(CCc2cccc(O)c2C(=O)O)cc1,inactive,inactive,–,inactive,–,–,–,–,inactive,inactive
Cc1[nH]c(=O)c(C#N)cc1-c1ccc2nccn2c1,inactive,inactive,inactive,inactive,inactive,inactive,inactive,inactive,–,–
O=C(O)[C@@H](c1ccc(OCc2ccc3ccccc3n2)cc1)C1CCCC1,inactive,inactive,inactive,inactive,inactive,–,inactive,inactive,inactive,–
CO[C@@H]1[C@H](N(C)C(=O)c2ccccc2)C[C@H]2O[C@]1(C)n1c3ccccc3c3c4c(c5c6ccccc6n2c5c31)C(=O)NC4,3.72 µM (active),0.833 µM (active),1.92 µM (active),0.526 µM (active),–,2.17 µM (active),inactive,743 nM (active),1.32 µM (active),–
Cc1ccccc1C(OCCN(C)C)c1ccccc1 (configuration not stated),inactive,inactive,–,inactive,inactive,–,inactive,inactive,–,inactive
Nc1ccc(S(=O)(=O)Nc2ccnn2-c2ccccc2)cc1,inactive,inactive,inactive,inactive,inactive,inactive,inactive,inactive,inactive,–
